Screens (PubChem)
Sampled rows, rich in hits. Any-hit rate of the full collection: about 18%.
IL1B secr inh = qHTS for Inhibitors of Inflammasome Signaling: IL-1-beta AlphaLISA Primary Screen; THP-1 LPS/ATP IL-1B secretion, AlphaLISA, 16 h; active compounds read low; activity change, % at 57.5 µM; 4.7% of 360,000 active; AID 743279, 2014; in the data active = activity change below about -50%; inconclusive = mostly about -30% to -49%
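Secreted IL-1B measured by AlphaLISA bead assay after 16 h compound exposure of THP-1 cells; compounds (final up to 57.5 uM) added 1 h before LPS (250 ng/mL) and ATP (1.25 mM) stimulation; lower signal means less secretion.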
DT40 TDP1 CPT = qHTS for Inhibitors of human tyrosyl-DNA phosphodiesterase 1 (TDP1): qHTS in cells in presence of CPT; Potency, µM (doses to about 46.2 µM), inactives show at the top dose activity change, negative = growth inhibition, actives largely listed as inhibitors; chicken DT40 Tdp1-/-;hTDP1 cells + 20 nM CPT, ATP luminescence, 48 h; 12% of 420,000 active; also: potency is read from the fitted curve at half-maximal effect; nearly all actives have a fitted effect of over 55% in size
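Chicken DT40 Tdp1-/- cells complemented with human TDP1, 400 cells/well, exposed to compounds plus 20 nM camptothecin for at least 48 h at 37 C; viability read as ATP content by CellTiter-Glo luminescence.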
Six1-Eya2 inh = qHTS Assay for Inhibitors of the Six1/Eya2 Interaction. 0.56% of 360,000 active. AlphaScreen GST-Six1/His-Eya2 binding, biochemical; active compounds read low. Homeobox protein SIX1 (Homo sapiens) + Protein phosphatase EYA2 (Homo sapiens), …. activity change, % (no concentration beside the values); in the data active = activity change below about -65%; inconclusive = mostly about -30% to -63%
Target sequence (O00167 whole entry, looked up): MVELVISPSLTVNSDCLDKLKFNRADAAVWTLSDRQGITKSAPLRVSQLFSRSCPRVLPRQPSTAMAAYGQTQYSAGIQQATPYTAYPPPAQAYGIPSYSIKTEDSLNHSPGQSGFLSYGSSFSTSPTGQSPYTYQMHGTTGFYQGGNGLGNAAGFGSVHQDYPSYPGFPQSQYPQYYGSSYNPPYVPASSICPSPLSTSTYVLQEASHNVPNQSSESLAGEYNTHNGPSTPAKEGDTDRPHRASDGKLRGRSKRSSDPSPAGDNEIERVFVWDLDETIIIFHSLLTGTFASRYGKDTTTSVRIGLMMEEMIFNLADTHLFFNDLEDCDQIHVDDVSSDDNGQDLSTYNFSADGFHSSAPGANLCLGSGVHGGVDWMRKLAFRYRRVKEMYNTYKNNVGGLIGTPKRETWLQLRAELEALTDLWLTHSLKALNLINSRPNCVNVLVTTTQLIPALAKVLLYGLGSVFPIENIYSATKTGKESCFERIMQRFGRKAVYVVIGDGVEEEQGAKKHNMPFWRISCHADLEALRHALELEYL
Target sequence (Q15475 whole entry, looked up): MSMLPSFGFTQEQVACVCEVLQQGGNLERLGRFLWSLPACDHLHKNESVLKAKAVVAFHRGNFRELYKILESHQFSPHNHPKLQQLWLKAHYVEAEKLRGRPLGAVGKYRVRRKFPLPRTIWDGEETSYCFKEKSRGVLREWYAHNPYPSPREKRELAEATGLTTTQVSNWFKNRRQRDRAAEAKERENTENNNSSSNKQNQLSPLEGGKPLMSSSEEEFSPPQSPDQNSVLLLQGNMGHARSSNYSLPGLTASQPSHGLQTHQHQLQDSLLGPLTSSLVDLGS
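Homogeneous AlphaScreen proximity assay pairing GST-Six1 with His-tagged Eya2 (added as 5X mix: 250 nM and 500 nM) in 50 mM Tris pH 8.0, 300 mM NaCl, 1 mM TCEP. Glutathione donor and nickel acceptor beads; 1 h, 37 °C, dark.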
CtBP-E1A blk = qHTS Assay for Inhibitors of the CtBP/E1A Interaction | AID 651724, 2012 | CtBP / adenovirus E1A interaction (AlphaScreen) | 0.49% of 340,000 active | AlphaScreen GST-E1A/His-CtBP binding, 1536-well; active compounds read low | activity change, % (test concentration not listed); in the data active = activity change below about -65%; inconclusive = mostly about -30% to -63%
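In 5 uL wells, 23 nL compound meets equimolar GST-E1A and His-CtBP (5X stock 125 nM each) for 2 h, 37 °C. Beads (5X, 50 ug/mL) then 1 h, 37 °C, dark.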
TDP1 cell noCPT = qHTS for Inhibitors of human tyrosyl-DNA phosphodiesterase 1 (TDP1): qHTS in cells in absence of CPT; DT40 Tdp1-/- hTDP1 cells, no CPT, ATP luminescence, 48 h; 15% of 420,000 active; Potency, µM (top dose mostly 46.2 µM), without a hit: at the highest dose activity change, negative = growth inhibition, most hits filed as inhibitors; also: potency is read from the fitted curve at half-maximal effect; nearly all actives have a fitted effect of over 55% in size
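Compound effects on proliferation are scored in DT40 Tdp1-/-;hTDP1 cells in the absence of CPT. ATP levels (CellTiter-Glo luminescence) are recorded after a ≥48 hr, 37 °C incubation.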
TDP1 inh = qHTS Assay for Inhibitors of Tyrosyl-DNA Phosphodiesterase (TDP1). Tyrosyl-DNA phosphodiesterase 1 (Homo sapiens), Q9NUW8. recombinant TDP1, AlphaScreen DNA substrate cleavage. Potency, µM (series often up to 130 µM), for the others: at the highest dose activity change, negative = inhibition, usual class: inhibitors. 0.28% of 350,000 active; also: potency is read from the fitted curve at half-maximal effect; nearly all actives have a fitted effect of over 40% in size
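Enzyme-compound mixtures sat 15 min at room temperature, followed by a 5 min reaction with 15 nM final substrate and 10 min with AlphaScreen beads. Recombinant human Tdp1 was used at 1 nM final.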
* = called active by the depositor; ? = inconclusive; nt = no result shown. Unless noted, calls follow the shape of the dose curve; as a rule, active = well fitted curve in the direction sought with a large enough effect; inconclusive = small, poorly fitted or top-dose-only effect, or another doubt; inactive = no such curve, though single readings can be large; an effect the other way counts as inactive or inconclusive. % is scaled to controls: 0 for no effect and ±100 for the full control effect.

SMILES	IL1B secr inh	DT40 TDP1 CPT	Six1-Eya2 inh	CtBP-E1A blk	TDP1 cell noCPT	TDP1 inh
CCCCN1CC(COCc2ccccc2)Oc2cccc(NCc3ccc(OC)cc3)c2S1(=O)=O (stereo not given)	34	?	-4	-5	?	nt
Cc1ccc(NC(=O)CCC(=O)N2CCSc3ccccc32)cc1	nt	16µM*	nt	nt	?	8%
CCn1ccnc1CN1CCc2c([nH]c3ccccc23)C1CC(C)C (stereo not given)	-4	?	-27	-22	16µM*	5%
N#C/C(=C/C1=C(N2CCOCC2)C(=C/c2ccc(Cl)cc2Cl)/CC1)C(=O)Nc1ccccc1F	2	?	-2	0	10µM*	nt
Cc1ccc(NC(=O)c2nc[nH]c2C(=O)NCc2ccccc2)cc1	-15	?	-1	-2	?	1%
O=C(NCC(c1ccco1)S(=O)(=O)c1cccs1)c1ccccc1 (stereo not given)	nt	?	nt	nt	?	-5%
O=C(c1cc(COc2cccc(C(F)(F)F)c2)on1)N1C[C@H]2CC[C@H]1C2	-1	?	1	4	?	0%
Cc1cn([C@H]2C[C@H](O)[C@@H](CCC(=O)NCc3ccc4c(c3)OCO4)O2)c(=O)[nH]c1=O	0	-3%	21	25	-8%	nt
O=C(NCc1ccco1)C1CCCN(c2ncnc3c2nc2n3CCCCC2)C1 (stereo not given)	11	?	-13	2	13µM*	3%
COc1ccc(/[N+]([O-])=C/c2ccco2)cc1	-3	15µM*	-1	-1	16µM*	2%
CC(C)(C)C(=O)N1CCN(c2ccc([N+](=O)[O-])cc2Cl)CC1	-9	?	-1	-3	?	nt
O=C(Oc1cccc2c(O)cccc12)c1ccccc1	-24	?	-6	-1	?	7%
Cc1ccc(S(=O)(=O)c2nc(-c3cccs3)oc2SCC(N)=O)cc1	7	-2%	-3	-15	-13%	6%
N#CCCn1cc(C(=O)CN2C(=O)NC3(CCc4ccccc43)C2=O)c2ccccc21 (stereo not given)	28	?	-4	13	?	nt
CCCOc1ccc(Nc2nc(SC)ncc2C(=O)OCC)cc1	nt	?	nt	nt	26µM*	-2%
Cc1nc2nncn2c(Nc2ccc(F)cc2)c1C	nt	16µM*	nt	nt	9.2µM*	2%
CCOc1ccc(-c2[nH]ncc2Oc2ccccc2OCC)c(O)c1	-15	6.5µM*	-2	-2	?	6%
CCN(CC)c1ccc(/C=C/c2sc3ccccc3[n+]2CCCCI)cc1	nt	0.63µM*	nt	nt	0.45µM*	nt
O=C1NC(=O)C(CC(=O)N(c2ccccc2)C2(C(=O)NC3CCCC3)CCCCC2)N1 (stereo not given)	-5	-28%	7	3	-14%	0%
CC1=C(C(=O)N2CCOCC2)CC(CC(=O)NCCCCc2ccccc2)C(=O)N1Cc1ccc(C(C)(C)C)cc1 (stereo not given)	-2	23µM*	-3	7	16µM*	nt
CN(C)Cc1nc2ccccc2c(=O)n1Cc1nc(-c2cccc([N+](=O)[O-])c2)cs1	-19	18µM*	-4	-1	6.5µM*	9%
N#Cc1ccc(CSc2ccc(S(=O)(=O)N3CCCC3)cn2)cc1	-24	?	-1	12	26µM*	-3%
O=C(OCc1ccccc1)N1CCC2CC1c1ccc(-c3cccc(F)c3)cc12 (stereo not given)	3	?	23	11	?	nt
COc1ccc(-c2cc(C(=O)Nc3c(Cl)cc(Cl)cc3Cl)c3ccccc3n2)cc1OC	20	?	3	8	?	8%
